SMILES strings stand for the structures. Results filed as inconclusive are left out. The source made the active and inactive calls. Unless noted, the call rests on the fitted dose curve.

One experiment in a line: Confirmation and Secondary Assay for Modulators of Hemoglobin Beta Chain Splicing at IVS2 705 locus (AID 930; active means well fitted activation curve with a large enough effect;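 further: HeLa cells stably expressing the EGFP-705 splicing reporter; GFP fluorescence per well restored by corrected splicing of the IVS2-705 intron in EGFP; % of control where 0% means no effect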). To be noted: HeLa EGFP-705 splicing reporter, GFP fluorescence, 48 h; series mostly up to 46.1 µM. Put shortly:
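Per-well GFP, captured at 1 x 8 µm resolution with 488 nm excitation, served as the read-out for HeLa EGFP-705 cells incubated 2 days with test compound versus DMSO.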
On to `O=C(NC1CCCCC1)NC1CCCCC1`, for which the Potency entry was “inactive”.

On to `COc1ccc(CCC(=O)c2c(O)cc(OC3OC(CO)C(O)C(O)C3O[C@@H]3OC(C)C(O)C(O)C3O)cc2O)cc1O` (stereo partly drawn), for which the Potency entry was “inactive”. As for `CC1CC2C3CCC4=CC(=O)C=C[C@]4(C)[C@@]3(Cl)C(O)C[C@]2(C)C1(OC(=O)c1ccco1)C(=O)CCl` (stereo partly drawn), the Potency result was “inactive”.

With `CC1(C)C[C@@H]2C(=O)CCC3O[C@@]3(C)CCC21` (stereo partly drawn), the Potency entry is “inactive”. Still for that read-out and setting: the entry for `CC1(C)CC23C(=O)CCC(O)C2(C)CCC13` (stereo not drawn) is “inactive”; for `COc1cc2cc[n+]3cc4c(OC)c(OC)ccc4cc3c2cc1OC` it is “inactive”. Same read-out and setting: the entry for `COc1ccc(-c2cc(=O)c3c(O)c(OC)c(OC)c(OC)c3o2)cc1OC` is “inactive”; for `COC(=O)C1OC(=O)C2O[C@@]23[C@]2(C)C(OC(C)=O)CC4C(C)(C)C(=O)CC[C@]4(C)C2CC[C@@]13C` (stereo partly drawn) it is “inactive”. The same measure, in the same setting: for `CC(=O)OC1CC2C(C)(C)C=CC(=O)[C@@]2(C)C2CC[C@@]3(C)C(c4ccoc4)OC(=O)C4OC43[C@]12C` (stereo partly drawn) the value was “inactive”; for `CCOC(=O)c1c(C)cc(O)c(C=O)c1O`, “inactive”; for `C[C@@H]1CCC2[C@](C)(CO)C(O)CC[C@@]2(C)[C@@]12CC[C@](CO)(CCO)O2` (stereo partly drawn), “inactive”. Regarding `O=C(/C=C/c1ccccc1)c1ccc(O)cc1`, the Potency result is “inactive”.

Turning to `CC(=O)OC1CC2C(C)(C)C(=O)[C@@H]3OC3[C@@]2(C)C2CC[C@]3(C)C(=CC(=O)OC3c3ccoc3)[C@]12C` (stereo partly drawn), the Potency entry was “inactive”.

Take `Cc1cc(=O)oc2c(O)c(O)ccc12`: the Potency result is “inactive”.

As for `COc1ccc(-c2coc3cc(OC(C)=O)cc(OC(C)=O)c3c2=O)cc1`, the Potency entry was “inactive”. On the same count and under the same terms, for `COc1ccc(C(=O)c2ccc(O)cc2)c(O)c1O` the value was “inactive”.

In the case of `CC12CCC3C(=CCc4cc(O)ccc43)C1CCC2=O` (stereo not drawn), the Potency entry was “inactive”.

With `CC(=O)OC1CC(OC(C)=O)[C@]2(C)C(CC(=O)[C@]3(C)C2CC[C@@]2(C)C(C(=O)O)OC(=O)C4OC423)C1(C)C` (stereo partly drawn), the Potency result is “inactive”. As to `COC1=CC(=O)C(C(=O)c2ccccc2)=CC1=O`, the Potency entry was “inactive”.

For `CC(Oc1ccccc1)C(=O)NC1C(=O)N2C(C(=O)O)C(C)(C)S[C@@H]12` (stereo partly drawn), the Potency entry is “inactive”. In the case of `CC(=O)O[C@](C)(CCC=C(C)C)C1CC=C(C)CC1` (stereo partly drawn), the Potency result is “inactive”.

A short description of the next experiment: qHTS Assay for Lipid Storage Modulators (AID 1519). Further: on the % scale 0 is the no-effect control and ±100 the full control effect. The note with it: Drosophila S3 cells, BODIPY lipid droplet/cell ratio, laser cytometry; at 57.5 µM (top of the series); cells loaded with oleic acid. An outline of the steps:
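Cells seeded at 5,000 per well were treated with compounds over a concentration series and loaded with oleic acid (400 uM, as added). Lipid droplet fluorescence (488 nm excitation, 500-530 nm channel) was read by laser-scanning cytometry and normalized to 20 uM Triacsin C.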
Take `COc1cc(OC)c(C(C)=O)c(O)c1C`: the activity change, negative = inhibition is 17% (inactive).

As to `COc1ccc(-c2coc3c(O)c(OC)ccc3c2=O)cc1`, the activity change, negative = inhibition was 2.6% (inactive). With `COc1cc(O)c(C)c(O)c1`, the activity change, negative = inhibition is 1.69% (inactive). Still for that read-out and setting: for `C=C1CCC(=O)C(C)CCC2C1CC2(C)C` (stereo not drawn) the value was 1.2% (inactive); for `CCCCN1CCCCC1C(=O)Nc1c(C)cccc1C` (stereo not drawn), 7.02% (inactive). For `CC1(C)C(O)C=C[C@@]2(C)C1CC(=O)O[C@@]1(C)C3=CC(=O)OC(c4ccoc4)[C@]3(C)CCC21` (stereo partly drawn), the activity change, negative = inhibition was 9.57% (inactive). Still for that read-out and setting: the figure for `C=C1C(=O)OC2CC1C(OC(C)=O)CC(C)=CCCC(C)=CCC[C@@]2(C)O` (stereo partly drawn) is -0.0283% (inactive).

`CC1(C)CC2C1CCC1(C)OC1CCC2(C)O` (stereo not drawn): the activity change, negative = inhibition is -2.16% (inactive). Still for that read-out and setting: the figure for `C#C[C@]1(O)CCC2C3CCC4=Cc5oncc5C[C@@]4(C)C3CC[C@@]21C` (stereo partly drawn) is 9.19% (inactive); for `Cc1cc(O)c(C=O)c(O)c1C(=O)O` it is 3.98% (inactive). For `COC(=O)CC1C(C)(C)C(OC(C)=O)[C@@]2(O)C=C3C4CC(=O)OC(c5ccoc5)[C@]4(C)CCC3[C@@]1(C)C2=O` (stereo partly drawn), the activity change, negative = inhibition is 10.4% (inactive). As to `C=CC(C1=CC(=O)C=CC1=O)c1ccccc1` (stereo not drawn), the activity change, negative = inhibition is 7.07% (inactive).

As for `CC(=O)C1CCC2C3CC(C)C4=CC(=O)CC[C@@]4(C)C3C(O)C[C@@]12C` (stereo partly drawn), the activity change, negative = inhibition was 8.05% (inactive). On the same count and under the same terms, for `CO[C@]12CC(COC(=O)c3cncc(Br)c3)CN(C)[C@@H]1Cc1cn(C)c3cccc2c13` (stereo partly drawn) the value was 10.2% (inactive); for `CCOC(=O)C(Cc1ccc(O)cc1)NC(C)=O` (stereo not drawn), 7.38% (inactive).

For `COc1ccc(-c2coc3cc(O)ccc3c2=O)c(OC)c1`, the activity change, negative = inhibition is -0.403% (inactive). Consider `COC(=O)CC1C(C)(C)C(OC(C)=O)C2CC3=C4CC(=O)OC(c5ccoc5)[C@]4(C)CCC3[C@@]1(C)C2=O` (stereo partly drawn), for which the activity change, negative = inhibition is -5.96% (inactive). Consider `COC(=O)c1cc(OC)c(=O)c2c(OC)c(OC)ccc2c1`, for which the activity change, negative = inhibition is 6.06% (inactive). The same measure, in the same setting: the figure for `COc1cc(O)cc(OC)c1OC` is 1.28% (inactive); for `O=C(NC1CCCCC1)NC1CCCCC1` it is 9.61% (inactive). Regarding `COc1ccc(CCC(=O)c2c(O)cc(OC3OC(CO)C(O)C(O)C3O[C@@H]3OC(C)C(O)C(O)C3O)cc2O)cc1O` (stereo partly drawn), the activity change, negative = inhibition is 7.07% (inactive).

Regarding `CC1CC2C3CCC4=CC(=O)C=C[C@]4(C)[C@@]3(Cl)C(O)C[C@]2(C)C1(OC(=O)c1ccco1)C(=O)CCl` (stereo partly drawn), the activity change, negative = inhibition is 12.6% (inactive).

These data come from PubChem BioAssay (NCATS).
